Measured values taken from PubChem BioAssay AID1117361 (Southern Research Institute, 2015).
Screen size: about 3,600 compounds; about 900 (25%) were called active. Only a sample is shown. Potency and affinity values are given separately. A number with no mark means an inactive call. No rule for the calls is given here.

target: Protein Tat (Human immunodeficiency virus type 1 group M subtype B (isolate HXB2)) (UniProt P04608); experiment: inhibitors of Tat binding to TAR RNA, dose response, counter-screen for Vif-APOBEC3G degradation inhibitor project, biochemical, fluorescence polarization, FAM-labeled TAR RNA (AID 1117361); settings: outcome: dose series up to 100 µM unless noted; series mostly up to 100 µM; inhibition: at the top concentration

| SMILES | inhibition [%] | outcome |
| --- | --- | --- |
| COc1ccc(-c2cc(C(=O)NCCCn3ccnc3)no2)cc1OC | 2.7 |  |
| O=C(CSc1nnc(CCCO)n1-c1ccccc1)NCCc1ccccc1 |  | inactive |
| CCc1ccc(N(C2C=CS(=O)(=O)C2)S(=O)(=O)c2ccc(C)cc2)cc1 (configuration not stated) |  | inactive |
| O=C(c1cnn2c(C(F)F)cc(C3CC3)nc12)N1CCc2ccccc2C1 | 3.41 |  |
| Cc1cc(F)ccc1S(=O)(=O)Nc1ccccc1C(=O)Nc1ccc2[nH]c(=O)[nH]c2c1 | 0.68 |  |
| Cc1ccccc1OCC(=O)NN1Cc2ccccc2C1=N | 0.68 |  |
| CN(C)CCNC(=O)C(=O)c1c(-c2ccccc2)cc2ccccn12 | 3.3 |  |
| CCN1C(=O)c2ccccc2S(=O)c2ccc(C(=O)NC3CC3)cc21 (configuration not stated) | 6.08 |  |
| CCCCC(=O)NCCNC(=O)c1cc(OCC(F)(F)F)ccc1OCC(F)(F)F | 2.73 |  |
| CC(C)NC(=O)c1cc(-c2ccco2)nn1-c1ccc(Cl)cc1 | 21.7 |  |
| COc1ccccc1NC(=O)N1CCCC1C(=O)NC1CCCCC1 (configuration not stated) |  | inactive |
| Cc1[nH]c(=O)nc(NN=Cc2ccc(Cl)cc2)c1C(=O)Nc1ccc(Cl)cc1 |  | inactive |
| CN1C(=O)CSc2ccc(NC(=O)NCc3cccnc3)cc21 |  | inactive |
| Nc1c2c(nc3ccccc13)CCC2 | 4.09 |  |
| O=C(Nc1nc2ccc(Cl)cc2s1)C1CCCO1 (configuration not stated) | 6.08 |  |
| COc1cc(NC(=O)c2cccs2)c(OC)cc1NC(=O)CCn1nnc2ccccc21 |  | inactive |
| O=C(N/N=C/c1ccc(OC(=O)c2cccs2)cc1)c1cccc(F)c1 | 2.7 |  |
| O=C(CS(=O)(=O)c1cn(Cc2ccc(F)cc2)c2ccccc12)N1CCCCC1 |  | inactive |
| O=C(Nc1ccccc1-c1nnn(CC(=O)N2CCc3ccccc3C2)n1)C1CCC1 | 8.78 |  |
| CC(=O)n1nc(-c2ccc(Cl)cc2)nc1NCc1ccco1 | 2.05 |  |
| CNc1nc(Sc2cccc(C(F)(F)F)c2)cc(C(F)(F)F)n1 | 2.7 |  |
| O=C(CCN1C(=O)c2ccccc2C1=O)NCc1ccco1 | 2.34 |  |
| O=C1CSC(c2nn(-c3ccccc3)cc2-c2cc3ccccc3oc2=O)N1Cc1ccco1 (configuration not stated) | 26.4 |  |
| CCOC(=O)c1c(NC(=O)CCN2CCOCC2)sc(C)c1-c1ccccc1 |  | inactive |

| SMILES | inhibition [%] | outcome |
| --- | --- | --- |
| CC(=O)N1CCCc2cc(S(=O)(=O)N(C)CCC#N)ccc21 | 2.7 |  |
| CCc1c(C)[nH]c(=S)c(C#N)c1C | 7.5 |  |
| O=C(NCc1ccc(F)cc1)C1CCCN1C(=O)NCc1ccccc1 (configuration not stated) |  | inactive |
| CCCC(c1nnnn1CC(=O)OCC)N(Cc1cc2c(C)cc(C)cc2[nH]c1=O)C1CCCC1 (configuration not stated) | 16.4 |  |
| O=C(c1ccco1)N1CCN=C1SCc1ccccc1F | 6.82 |  |
| Cc1ccccc1S(=O)(=O)Cc1ccc(C(=O)NCCCN2CCC(C)CC2)o1 | 2.34 |  |
| O=C(CCCCl)Nc1nc(-c2ccc3c(c2)OCCO3)cs1 | 4.12 |  |
| CN(C)C(=O)c1cc(Cl)ccc1Sc1cc(Cl)ccc1Cl | 4.77 |  |
| COC(C[C@H]1O[C@@H]1[C@@H](O)COCc1ccccc1)OC |  | inactive |
| N#Cc1nc(Cc2cccc3ccccc23)oc1NCc1ccc(F)cc1 |  | inactive |
| Cc1nc(C(=O)N(C)C)nn1-c1cc(Cl)cc(Cl)c1 | 2.05 |  |
| CCC(=O)Nc1nc2ccc(NC(C)=O)cc2s1 |  | inactive |
| CC(C)c1ccccc1N1CC(C(=O)O)CC1=O (configuration not stated) |  | inactive |
| COc1cc(C2C(C(=O)c3ccco3)=C(O)C(=O)N2c2cc(C)on2)cc(Br)c1O (configuration not stated) | 27.7 |  |
| COc1ccc(/C(O)=C2/C(=O)C(=O)N(c3ccccn3)C2c2ccc(F)cc2)cc1 (configuration not stated) | 9.69 |  |
| O=C(C1CCCC1)N1CCCC(Nc2ccc(F)cc2)C1 (configuration not stated) | 1.67 |  |
| COc1ccccc1N1CCN(C(=O)c2cc(-c3cccs3)on2)CC1 |  | inactive |
| O=C(c1cc(-c2cccs2)on1)N1CCCCC1 | 4.73 |  |
| COc1cccc2sc(N(C)c3ccccc3)nc12 |  | inactive |
| CC1CCN(S(=O)(=O)c2cc(Br)cc(C(=O)NC3=NCCS3)c2)CC1 | 4.05 |  |
| C=CCNC(=O)c1ccncc1 | 2.03 |  |
| COc1cc(/C=N/NC(=O)c2ccc(NS(=O)(=O)c3cccs3)cc2)cc(OC)c1O |  | inactive |
| CCn1cc(C(=O)N2CCOCC2)c(=O)c2cc(S(=O)(=O)N(C)C3CCCCC3)ccc21 |  | inactive |
| CSc1cccc(NC(=O)CN(c2cc(C)ccc2C)S(C)(=O)=O)c1 | 6.08 |  |

| SMILES | inhibition [%] | outcome |
| --- | --- | --- |
| CSc1cccc(NC(=O)C(C)C)c1 | 19 |  |
| CCOC(=O)C1CCN(C(=O)c2ccc(Cl)c(S(=O)(=O)N3CCOCC3)c2)CC1 | 13 |  |
| O=C(N/N=C/c1ccc(F)cc1)c1ccc(Br)cc1 | 13.6 |  |
| CSCC[C@H](NC(=O)NCc1ccccc1F)C(=O)O | 2.03 |  |
| O=C(O)c1ccccc1NS(=O)(=O)c1ccccc1C(F)(F)F | 1.36 |  |
| COc1ccc(NC(=O)c2cccnc2C(=O)O)c(OC)c1 | 4.95 |  |
| Cc1cc(=O)[nH]c2c1c(C)nn2C1CCCC1 |  | inactive |
| Cc1ccc2c(c1)c(=O)c1c3n2CCN(C(=O)CCl)C3CC1 (configuration not stated) | 16.4 |  |
| O=C(COC(=O)c1ccccc1OC(F)F)Nc1ccc2[nH]c(=O)[nH]c2c1 |  | inactive |
| CCN(CC)C(=O)c1sc(NC(=O)c2ccc(Br)o2)c(C(=O)OC)c1C | 5.46 |  |
| CCc1c(C(=O)NCc2ccccc2Cl)[nH]c(C)c1C(C)=O |  | inactive |
| C=CCNC(=O)c1ccccc1Cl |  | inactive |
| Nc1ccc(Sc2cc(Cl)nc(N)n2)cc1 | 4.05 |  |
| O=C(CSc1nc(N2CCCCC2)nc(N2CCCCC2)n1)N1CCc2ccccc21 |  | inactive |
| O=C(Cn1ccc([N+](=O)[O-])n1)N1CCCc2ccccc21 | 2.03 |  |
| CCCCNC(=O)CN1C(=O)CSc2ccc(S(=O)(=O)N3CCOCC3)cc21 |  | inactive |
| CO/N=C/C(=N\Nc1ccc(OC)cc1)C(=O)c1ccc(OC)cc1 | 5.46 |  |
| COc1ccc(C(=O)C2CCCN(C(=O)c3cnsn3)C2)c(C)c1 (configuration not stated) |  | inactive |
| CC(=O)c1ccc(-c2nnc(CCC(=O)N(C)Cc3c(C)nc4ccccn34)o2)s1 | 4.95 |  |
| CN(C(=O)CSc1ncnc2sccc12)C1CCCCC1 |  | inactive |
| O=C(/C=C/c1ccccc1)NC(NC(=S)Nc1cc(Cl)ccc1Cl)C(Cl)(Cl)Cl (configuration not stated) |  | inactive |
| O=C(O)c1cccc(NCc2ccncc2)c1 | 20.9 |  |
| COC(=O)c1ccc(NC(=O)COc2cccc(-n3cnnn3)c2)cc1 | 6.35 |  |
| COC(=O)c1cccc(NC(=O)c2cccc(OC)c2)c1 | 4.05 |  |

| SMILES | inhibition [%] | outcome |
| --- | --- | --- |
| CC(=O)Nc1ccc2c(c1)Cc1cc(N3C(=O)C=CC3=O)ccc1-2 |  | inactive |
| CCOc1ccc(C2=[N+]([O-])C(C)(C)N(O)C2(C)C)cc1 | 3.41 |  |
| CCCCn1nnc(NC(=O)c2ccc(-c3cccc(Cl)c3)o2)n1 | 0.68 |  |
| CC1(C)CC(=O)c2cc(OCC(=O)NCc3cccnc3)ccc2O1 | 8.11 |  |
| CCOC(=O)/C(=C/c1c2ccccc2cc2ccccc12)NC(=O)c1ccccc1 | 3.38 |  |
| CCOC(=O)/C(=C\c1ccccc1)NC(=O)c1ccccc1 |  | inactive |
| COc1ccc(S(=O)(=O)NCc2ccccn2)cc1 | 4.05 |  |
| Cc1cccc(C)c1NS(=O)(=O)c1c(C)[nH]c(=O)[nH]c1=O | 6.14 |  |
| COc1ccc(CNc2ncnc(N)n2)cc1 | 5.41 |  |
| CCCC(=O)Nc1ccccc1NC(C)=O | 4.05 |  |
| CC(C)CC(NC(=O)CCl)c1ccccc1 (configuration not stated) |  | inactive |
| CCN(CC)C(=O)CSCC(=O)Nc1ccccc1 | 2.03 |  |
| CCOC(=O)c1ccc(NC(=O)CSc2nnc(Cc3cccs3)n2C)cc1 | 4.77 |  |
| O=C(c1c(F)cccc1F)N(Cc1ccccn1)C1CCCC1 |  | inactive |
| O=C(CCn1c(=O)c2ccccc2n(CC(=O)NCCC2=CCCCC2)c1=O)NCc1ccco1 | 16.4 |  |
| O=C(NCCc1ccc(Cl)cc1)C1CCN(C(=O)c2sccc2-n2cccc2)CC1 | 10.2 |  |
| COc1cc(C(O)P(=O)(OCC(C)C)OCC(C)C)cc(OC)c1OC (configuration not stated) |  | inactive |
| Cc1ccc(CNC(=O)C2c3ccccc3C(=O)N3CCc4ccccc4C23)o1 (configuration not stated) | 10.9 |  |
| CN1CCN(C(=O)c2ccc(N(C)S(=O)(=O)c3cccs3)cc2)CC1 |  | inactive |
| Cc1ccc(CSC2=Nc3sccc3C3=NC(=O)CN23)cc1 | 25.9 |  |
| COCC(=O)NCCc1nc2ccccc2[nH]1 | 2.03 |  |
| COCCn1c(N2CCN(c3ccc(OC)cc3)CC2)nc2c1c(=O)[nH]c(=O)n2C |  | inactive |
| CCCn1c(NC(=O)c2ccco2)nc2ccccc21 |  | inactive |
| CCn1c(=N)n(CC(=O)c2ccc(OC)cc2)c2ccccc21 |  | inactive |

| SMILES | inhibition [%] | outcome |
| --- | --- | --- |
| CC(=O)c1sc(NC(=O)C2CCN(C(=O)c3ccccc3C)CC2)nc1-c1ccccc1 | 19 |  |
| COc1ccc2oc(C(F)(F)C(F)(F)F)cc(=O)c2c1 | 8.87 |  |
| O=C(CN1CCC(NC(=O)c2cccc(F)c2)CC1)NCc1ccccc1F | 13.6 |  |
| CCN(CC)C(=O)CN1C(=O)C2(NC(=O)c3ccccc3N2)c2ccccc21 (configuration not stated) |  | inactive |
| Cc1ccc(OC(=O)COc2ccccc2)c(-n2nc3ccccc3n2)c1 | 1.36 |  |
| O=C(NCc1ccncc1)c1ccc(Cn2cc(C(F)(F)F)ccc2=O)cc1 |  | inactive |
| CC(OC(=O)c1cccs1)C(=O)NCc1ccco1 (configuration not stated) | 3.38 |  |
| CCc1ccc(NS(=O)(=O)c2cccs2)cc1 | 8.11 |  |
| COc1cccc(-c2nnc(SCC(=O)OC(C)C)n2N)c1 | 1.35 |  |
| O=C(c1ccco1)N(Cc1ccc([N+](=O)[O-])cc1)c1ccc(Cl)cc1 |  | inactive |
| O=C(c1ccco1)N(Cc1ccco1)c1ccc(O)cc1 |  | inactive |
| O=C(Cn1ncc(Cl)c(Cl)c1=O)c1ccc2c(c1)OCCO2 |  | inactive |
| CCCCCCC(=O)N(O)C1CC(=O)N(c2ccc(Br)cc2)C1=O (configuration not stated) | 9.55 |  |
| Nc1nc(SCC(=O)OCc2ccccc2)[nH]c(=O)c1NC(=O)c1ccco1 | 0.68 |  |
| NS(=O)(=O)c1ccc(CCNC2CC(=O)N(Cc3ccccc3)C2=O)cc1 (configuration not stated) |  | inactive |
| O=C1CC(Nc2ccc(N3CCOCC3)cc2)C(=O)N1CCc1ccccc1 (configuration not stated) |  | inactive |
| COc1ccc(Nc2ncc(F)c(N3CCOCC3)n2)cc1 |  | inactive |
| O=S(=O)(N1CCCCC1)N1CCN(c2ccccc2F)CC1 | 7.43 |  |
| COc1ccc(CCN2C(=O)c3cccnc3C2=O)cc1OC | 4.09 |  |
| CCNC(=O)CC1C(=O)N(c2ccc(C)cc2)C(=O)N1CCc1ccc(OC)c(OC)c1 (configuration not stated) | 6.82 |  |
| COc1cc(N2C(=O)C=CC2=O)ccc1N1C(=O)C=CC1=O | 9.02 |  |
